Screening results from PubChem.
Shiga toxin inh = inhibitors of Shiga toxin in Vero cells. inhibition, % at 38.7 µM. Vero cells, Shiga toxin protein synthesis inhibition reporter. 290,000 compounds, 9.2% hits. AID 2315; in the data active means inhibition mostly above about 28%, no sharp cut-off; inactive means mostly below about 43%; further: 0% is about no effect
Pf growth 96h = P. falciparum growth inhibition at 96 hours. P. falciparum luciferase reporter growth, 96 h. Potency, µM (top dose mostly 28.7 µM), inactives show at the highest dose activity change, negative = inhibition, usual class: inhibitors. 320,000 compounds, 6.9% hits; further: potency means the concentration at half of the fitted maximal effect; on the % scale 0 is the no-effect control and ±100 the full control effect
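Luminescence readout: decreased luciferase signal marks inhibited growth of reporter-expressing P. falciparum in infected red cells (2% hematocrit, 0.05% parasitemia final), exposed to compound two generations (96 h, 37 C, 5% CO2).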
LmPK inhibitor = blocks Leishmania mexicana pyruvate kinase activity. Potency, µM (titrated, usually from 57.5 µM), inactives show at the highest dose activity change, negative = inhibition, hits mostly inhibitors. 290,000 compounds, 0.37% hits. purified LmPK, Kinase-Glo ATP luminescence, 1 h. AID 1721; further: potency means the concentration at half of the fitted maximal effect; on the % scale 0 is the no-effect control and ±100 the full control effect
Target sequence (Q27686 whole entry, looked up): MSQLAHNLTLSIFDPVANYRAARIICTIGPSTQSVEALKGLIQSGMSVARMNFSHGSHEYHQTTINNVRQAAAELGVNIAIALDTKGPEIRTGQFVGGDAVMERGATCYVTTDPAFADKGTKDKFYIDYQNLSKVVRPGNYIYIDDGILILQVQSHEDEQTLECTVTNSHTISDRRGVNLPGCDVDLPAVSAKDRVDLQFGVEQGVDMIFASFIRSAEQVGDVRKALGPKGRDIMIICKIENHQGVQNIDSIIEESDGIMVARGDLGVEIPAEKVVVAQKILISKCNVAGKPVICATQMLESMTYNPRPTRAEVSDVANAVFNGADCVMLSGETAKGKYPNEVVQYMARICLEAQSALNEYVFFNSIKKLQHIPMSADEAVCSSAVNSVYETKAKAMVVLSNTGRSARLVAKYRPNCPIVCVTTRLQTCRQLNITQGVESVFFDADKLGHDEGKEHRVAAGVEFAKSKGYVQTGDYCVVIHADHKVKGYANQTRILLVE
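Screened at intermediate enzyme activity to detect both inhibitors and activators: LmPK at 0.1 nM, with a 0.5 nM enzyme column as activation reference. PEP 0.5 mM, ADP 0.1 mM; ATP detected by luminescence after 1 h.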
Pf growth 48h = P. falciparum growth inhibition at 48 hours (one generation). P. falciparum luciferase growth in erythrocytes, 48 h. Potency, µM (titrated, usually from 28.7 µM), for the others: at the top dose activity change, negative = inhibition, hits mostly inhibitors. 310,000 compounds, 5.9% hits. AID 504832; further: potency means the concentration at half of the fitted maximal effect; on the % scale 0 is the no-effect control and ±100 the full control effect
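In quantitative HTS format, infected erythrocytes bearing luciferase-reporter parasites were treated for a single generation at 37 C. Luminescence after adding detection reagent served as the growth measure.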
CHX counter = affects cycloheximide protein synthesis inhibition readout, counter-screen; cell reporter, cycloheximide protein synthesis inhibition counterscreen; max response, %; 300,000 compounds, 12% hits; in the data active means max response mostly above about 13%, no sharp cut-off; inactive means mostly below about 14%; further: read at 38.3 µM for the half of the compounds with a filed dose; 0% is about no effect
* = called active by the depositor; ? = inconclusive; / = no result shown; + = active, no number; ! = not confirmed by another sample; [ ] = another dose, or the depositor's remark. Only some compounds are listed: those with a hit (about 22% of all), similar ones and a draw of the others. Unless noted, the call rests on the fitted dose curve; in most records, active means well fitted inhibition curve with a large enough effect; inconclusive means small, poorly fitted or top-dose-only effect, or another doubt; inactive means no such curve, though single readings can be large or run the other way.

SMILES | Shiga toxin inh | Pf growth 96h | LmPK inhibitor | Pf growth 48h | CHX counter
CCOc1ccc(CN2CCNC(=O)C2CC(=O)NCc2csc(C(C)C)n2)cc1 (centres undefined) | -3.4 | 1.7% | -5.0% | ? | -0.9
COc1ccc(-c2csc(N(C)C(=O)c3cccs3)n2)cc1 | 32.5* | -1.3% | 8.0% | 86.8% | 22.5*
Cn1nc(-c2ccc(C(=O)Nc3ccc(F)cc3)cc2)c2ccccc2c1=O | -14.0 | 8.0% | 2.1% | ? | -2.6
CC(C)Cc1nc2sc3c(NCc4ccco4)ncnc3c2c2c1COC(C)(C)C2 | -5.8 | ? | 0.4% | ? | 18.0
C=CCn1c(COc2ccccc2OC)nc2ccccc21 | 4.0 | ? | -9.9% | ? | 8.4*
O=C(CCl)N=c1sccn1Cc1ccccc1Cl | 17.0 | 0.738µM* | 0.5% | 0.262µM* | 9.0
CN(C)c1nc(-c2ccccc2)ns1 | 129.6* | 29.3% | 2.8% | 36.3% | 33.4*
O=C(NCc1ccco1)c1cc(-c2ccc(F)cc2)on1 | 91.7* | ? | 1.9% | 48.8% | 58.7*
O=C(NCCCN1CCCC1=O)C1CCC(CNS(=O)(=O)c2ccc(Cl)cc2)CC1 (centres undefined) | 32.7 | 11.7µM* | 4.2% | 4.4% | -7.0
Cc1ccc2nc(N3C(=O)C(O)=C(C(=O)c4ccc(C)o4)C3c3cccc(O)c3)sc2c1 (centres undefined) | 63.1* | 4.5% | -1.4% | 126.0% | 30.7*
C/C(=N\NC(=O)CSCc1ccccc1Cl)c1cccc(NC(=O)c2ccccc2)c1 | 13.0 | 27.6% | 5.4% | ? | 0.4
COc1cc(C2C(C#N)=C(N)Oc3cc(C)n(Cc4ccccn4)c(=O)c32)cc2c1OCO2 (centres undefined) | -7.0 | -4.1% | 6.9% | -11.2% | -2.2
COc1ccc(OC)c(C2=NOC(C(=O)Nc3cccc(C(C)=O)c3)C2)c1 (centres undefined) | -7.2 | 9.28µM* | 1.5% | 20.3% | -2.8
Cc1cc(NC(=O)CSc2nc3c(c(=O)n2-c2ccccc2)SC(C)C3)no1 (centres undefined) | -7.3 | 4.15µM* | -2.9% | ? | -2.9
COc1cccc(/C=N/NC(=O)CNC(=O)/C=C\c2ccccc2)c1O | 41.3* | -8.9% | 5.9% | 4.9% | 28.0*
Cc1ccccc1C(=O)N1CCN(S(=O)(=O)c2ccccc2)CC1 | -3.7 | 13.1µM* | 0.6% | -1.0% | -1.2
COc1ccccc1NC(=O)NNC(=O)CCc1ccccc1 | -7.4 | 22.5% | 0.2% | 13.8% | -3.5
O=S(=O)(NC[C@@H]1CCC[C@H](CNS(=O)(=O)c2c(F)cccc2F)C1)c1ccc2c(c1)OCCO2 | / | ? | / | 8.28µM* | /
Cc1cccc(NC(=O)CN2C(=O)S/C(=C\c3ccccn3)C2=O)c1 | -6.1 | 4.15µM* | 1.1% | -17.4% | -2.8
Cc1nnc(N2C(=O)C(=O)/C(=C(/O)c3ccc4c(c3)CC(C)O4)C2c2ccccc2F)s1 (centres undefined) | 17.5 | 15.3% | 2.6% | 21.8% | 13.9*
O=C(Nc1ncccc1Cl)C(Sc1ccccc1)c1ccccc1 (centres undefined) | -17.7 | ? | 4.1% | ? | -3.1
CC(=O)Nc1ccc(OS(=O)(=O)c2cc(Cl)ccc2C)cc1 | 26.3 | 0.2% | 11.5% | ? | -3.8
CC(C)c1nc(NCCO)c2nnn(Cc3ccccc3)c2n1 | -4.5 | 14.8% | 1.8% | -17.2% | -5.2
COc1cccc(N2CCN(c3c4c(nc5ncnn35)CCC4)CC2)c1 | -9.3 | 13.1µM* | -4.5% | ? | -1.6
COc1ccc(NCc2nc3ccccc3n2C)cc1 | 66.2* | ? | -14.8% | 170.3% | 34.6*
SMILES | Shiga toxin inh | Pf growth 96h | LmPK inhibitor | Pf growth 48h | CHX counter
O=C(O)c1ccc(NNC(=S)Nc2cc(C(F)(F)F)ccc2Cl)cc1 | 59.5* | 404.0% | 3.1% | 152.1% | 36.1*
O=C(NCc1nc2ccccc2[nH]1)C1=C[C@@H](C2CCCCC2)C[C@@H](OCc2ccc(CO)cc2)O1 | 46.4* | ? | 4.7% | ? | 11.1
CCCCCn1c(=O)c(C(=O)Nc2cc(C)ccn2)c(O)c2ccccc21 | / | -1.9% | 3.4% | ? | -1.6
COc1ccc(CC(=O)Nc2nnc(SCc3ccccc3)s2)cc1S(=O)(=O)N1CCOCC1 | -7.5 | / | 2.7% | -26.0% | 7.5
CCN(CC)CCCNC(=O)c1cc(Cl)c(NC(=O)C2=C(C)OCCS2)cc1OC | -11.1 | ? | 8.0% | ? | -1.5
Cc1c(C(=O)N2CCCCC2)oc2ccc(Br)cc12 | / | 108.5% | / | 74.6% | /
O=C(NCc1cccs1)c1ccc2ccccc2n1 | 73.0 | 14.1% | 1.0% | 28.6% | 32.0*
CC1CCN(c2nnc(N3CCC(C)CC3)c3ccccc23)CC1 | 21.6 | 50.1% | 4.7% | 29.9% | 7.5
COc1ccc(-c2cc(=O)c3cc(OC)ccc3[nH]2)cc1 | 93.9* | 67.2% | ? | 131.2% | 61.5*
COc1ccc(CN2CCCC(C(=O)Nc3cccc(-n4cnnn4)c3)C2)c(C)c1C (centres undefined) | -5.3 | ? | -3.4% | ? | -0.5
CCCc1nnc(NC(=O)CCC(=O)NCc2ccc(OC)cc2)s1 | 12.9 | 28.8% | 6.3% | 12.5% | 0.6
O=C(c1ccc(NC(=O)C(c2ccccc2)c2ccccc2)cc1)c1ccc(C(=O)O)c(C(=O)O)c1 | 5.5 | ? | -2.9% | 57.0% | 1.6
CCCCn1c(N)c(N(CC(C)C)C(=O)C2CCN(S(=O)(=O)c3ccc(C)cc3C)CC2)c(=O)[nH]c1=O | / | ? | / | 13.1µM* | /
Fc1ccccc1CN1CCCCCCC1 | -3.8 | 8.1% | 12.5% | / | -2.5
CCOC(=O)CNC(=O)C1(/C=C/c2ccccc2)CC(=O)N1c1ccc(C)cc1 (centres undefined) | 24.0 | -9.8% | 0.0% | ? | 1.5
O=C(/C=C/c1ccc(Cl)cc1)NC1CCS(=O)(=O)C1 (centres undefined) | 12.0 | ? | -6.9% | ? | -1.6
COc1cc(NC(=O)CSc2ncnc3scc(-c4ccccc4)c23)c(C(=O)O)cc1OC | -4.2 | 8.3% | -1.8% | 0.5% | 0.8
CC[C@H](C)[C@H](NC(=O)c1ccccc1)C(=O)NC(CC(=O)O)c1ccc(F)cc1 (some centres undefined) | 2.6 | 11.8% | -4.8% | 8.3% | 5.3
CC(C(=O)O)c1ccc(N2Cc3ccccc3C2=O)cc1 (centres undefined) | 71.6* | -38.6% | ? | -12.2% | 45.2
COc1cccc(-c2nnc(NC(=O)c3ccc(S(=O)(=O)N4CCOCC4)cc3)o2)c1 | -16.1 | 106.0% | 4.5% | ? | -1.7
CC(C)NC(=O)C1CCN(C(=O)c2cc3sccc3n2Cc2ccc(F)cc2)CC1 | -11.9 | / | -10.2% | / | 5.7
CCn1c(=O)c2sccc2n2c(CCCC(=O)NCc3cccnc3)nnc12 | 1.1 | 13.1µM* | 1.9% | 25.1% | 1.6
COc1cccc(CN(C)C(=O)Cc2c[nH]c3ccccc23)c1 | 22.8 | -0.2% | -7.7% | 1.2% | 20.2*
Cc1ccsc1C(=O)Nc1ccc(O)c(-c2nc3ccccc3s2)c1 | 44.7 | 63.0%[5.75 µM] | -1.1% | 41.0%[5.75 µM] | 18.3*
O=C(NC1CCCCC1)C(c1cc2c(cc1[N+](=O)[O-])OCO2)N1CCCCC1 (centres undefined) | 54.2* | 13.1µM* | 1.3% | ? | 16.3
CCOc1ccc(S(=O)(=O)N(CC(=O)N/N=C/c2cccs2)c2ccc(C)cc2)cc1 | 16.2 | ? | 1.7% | 13.1µM* | 9.4
COc1cccc(N2CCN(C(=S)Nc3ccccc3OC)CC2)c1 | / | 9.28µM* | 7.7% | -14.1% | -1.5
COc1ccc(C(=O)Nc2ccc(-c3nnn(CC(=O)NCc4ccco4)n3)cc2)cc1 | -5.4 | 24.4% | -7.2% | 2.2% | -3.0
Nc1ccc(Cl)c(NC(=O)c2cccs2)c1 | + | ? | -3.0% | 44.8% | 16.4*
CN(C)C(=O)Nc1ccccc1 | 87.6*! | -25.5% | -0.1% | 20.1% | 40.7*!
